These sequences were tested against ITFG1 (assay: pooled miR-30 sensor sort-seq; sequence = guide strand). Details: shRNA.
Further: reference of the scale not given here.

Sequence | sensor-assay potency score (higher = more potent)
TAGATCACCATTGAAATCCATA | -0.916
TATACATGATATAAGGTCCAGG | -0.949
TTATCTTACGAGGACAGTCATT | -1.41
TATTGCTGAAATCTTGTAGGAC | 0.541
TAATGTTTGATTTTGTCCCCAG | -0.0623
TAACTTTAACAAAATAAGCATC | -1.35
TTTAGGTCTGTCAGCTCCCAGT | -0.933
TTTATCTTCACAGCCTGGCAGT | -0.637
TTCGTATAGATTTTTCTCCAGA | -0.843
TTTTTCTCTATCATCTGCTTTC | -0.602

Each sequence was assayed against ITFG2 in the same assay as above. Details: shRNA.

Sequence | sensor-assay potency score (higher = more potent)
TAACGTATCGTTATCAACGTCT | 0.345
TATCGTTATCAACGTCTCCGAG | -0.305
TTTCTTGAGGGACACCAGCTGC | -0.971
TTAACGTATCGTTATCAACGTC | -0.293
TAGATCTTCTGGTTGAAAGTGA | -0.00804
TAGGTGAGTGGAGACATTCTTG | -0.555
ATCGTTATCAACGTCTCCGAGG | -1.09
TACACAGACACCTTCCCGCTGG | -0.00421
TTTGATGTTGCCAATTAGGTGA | -0.267
TTGAGGGAGCACACTGTGGTGG | -0.228
TTTTCATCCACTTGGAAGCGGA | -0.742
TTATACACAGACACCTTCCCGC | 0.0194
